Test results taken from PubChem BioAssay (NCI).
This is part of a sample that, as a whole, favours compounds with a hit. Of some 83,000 tested, about 20% had one in any assay.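 Compound tested at a single concentration for 48 hours in 96-well plates; a percent growth value below 10 was scored as active.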 The source made the active and inactive calls.

Assays:
Assay in all cases: NCI-60 one-dose screen, 48 h (100 = growth as untreated, 0 = no growth, -100 = all killed)
Settings in all cases: 10 µM unless noted
[1] = system: OVCAR-8 ovarian
[2] = system: OVCAR-5 ovarian
[3] = system: OVCAR-4 ovarian
[4] = system: SK-OV-3 ovarian
[5] = system: IGROV1 ovarian
[6] = system: OVCAR-3 ovarian
[7] = system: HS 578T breast
[8] = system: NCI/ADR-RES ovarian
[9] = system: RPMI-8226 leukemia

Measured: growth

COc1ccc(C(=O)c2nc3ccccc3n2CC(=O)c2ccc(F)cc2)cc1
inactive: [1] 89.5% | [2] 82.5% | [3] 73.8% | [4] 116% | [5] 86.6% | [6] 84.1% | [7] 103% | [8] 58.3%

C[C@H]1[C@H]2[C@H]3CC[C@@H]4[C@@]5(C)CC[C@H](O)C(C)(C)[C@@H]5CC[C@@]4(C)[C@]3(C)CC[C@]23CO[C@]1(C)[C@@H](C(=O)/C=C\c1ccco1)C3
inactive: [9] 106% | [1] 99.3% | [2] 102% | [3] 111% | [4] 103% | [6] 103% | [7] 95.8% | [8] 95.3%

CC(=O)O[C@H]1Cc2c([nH]c3ccccc23)[C@@H](c2ccc(Cl)cc2)N1C(=O)CCNC(C)(C)C
inactive: [9] 44.2% | [1] 83.4% | [2] 59.6% | [3] 64.6% | [4] 90.5% | [6] 70.8% | [7] 62.3% | [8] 91.8%

O=C(/C=C/c1c(-c2ccc(Cl)cc2)nn(-c2ccccc2)c1C(F)(F)F)c1ccc(Cl)cc1
inactive: [1] 77.8% | [2] 102% | [3] 89% | [4] 82.7% | [5] 102% | [6] 95.3% | [7] 92.2% | [8] 97.4%

N#CC1=C(N)Oc2c(cnn2-c2ccc([N+](=O)[O-])cc2[N+](=O)[O-])C1c1ccccc1 (centres undefined)
inactive: [9] 92.5% | [1] 101% | [2] 99.1% | [3] 109% | [4] 112% | [6] 112% | [7] 89% | [8] 101%

COc1cc(C2C3=C(COC3=O)N(CCO)c3cc4c(cc32)CCC4)cc(OC)c1OC (centres undefined)
active: [2] 8% | [4] -32.1% | [6] -33.4% | [8] -74.5%
inactive: [9] 17.9% | [1] 31.5% | [3] 23.3% | [7] 14.5%

COc1ccc(/C=C/C(=O)Nc2cc(/C=C\c3cc(OC)c(OC)c(OC)c3)cc(OC)c2OC)cc1OC
active: [8] -11.2%
inactive: [1] 34.2% | [2] 63.2% | [3] 47.7% | [4] 11.6% | [6] 12.2% | [7] 29%

Cc1cc(Cl)nc(N(CCNc2ccnc3cc(Cl)ccc23)Cc2ccccn2)n1
inactive: [9] 26.6% | [1] 39.3% | [2] 74.3% | [3] 35% | [4] 82.9% | [5] 57.5% | [7] 87.3% | [8] 47.5%

N#C/C(=C\c1cccc(C#N)c1)c1ccccc1
inactive: [1] 111% | [2] 100% | [3] 98.8% | [4] 105% | [5] 107% | [6] 105% | [7] 106% | [8] 101%

CCCCCCCC(=O)OCC/C=C/C1OC1C1OC(=O)/C=C\C=C\C(=O)N(C(C)=O)C(=O)/C=C(/C)CCC2OC2C1OC(=O)NC(C)=O (centres undefined)
inactive: [9] 45.2% | [1] 85.1% | [2] 79.5% | [3] 97.2% | [4] 96% | [5] 62.7% | [7] 87.5% | [8] 78.1%

O=C(/C=C/c1ccc[nH]1)c1ccc(-n2ccc(C(F)(F)F)n2)c(F)c1
inactive: [1] 95.6% | [2] 90.9% | [3] 99.2% | [4] 121% | [5] 93.4% | [7] 98% | [8] 93.1%
active: [9] -6.08%

COC(=O)C(CC=O)C(=O)C(=O)Nc1cccc(C(F)(F)F)c1 (centres undefined)
inactive: [1] 90.5% | [2] 112% | [3] 105% | [4] 93.5% | [5] 102% | [6] 106% | [7] 90.6% | [8] 107%

COc1cc(/C=C\c2cc(/C=C\c3ccc(O)c(OC)c3)n(C(=O)COc3ccccc3)n2)ccc1O
inactive: [2] 22.1% | [3] 25.6% | [7] 22.5% | [8] 20.4%
active: [9] -3.54% | [1] 3.26% | [4] -28.6% | [5] 8.43%

CC(c1ccccc1)C(C(=O)c1ccccc1)c1ccccc1 (centres undefined)
inactive: [1] 63.7% | [2] 101% | [3] 96% | [4] 101% | [5] 99.5% | [6] 110% | [7] 91.2% | [8] 80.3%

COC(=O)CNC(=O)[C@]12CCC(C)(C)C[C@H]1C1=CC[C@@H]3[C@@]4(C)Cc5c([nH]c6ccccc56)C(C)(C)[C@@H]4CC[C@@]3(C)[C@]1(C)CC2
inactive: [1] 85.2% | [2] 95.4% | [3] 77% | [4] 82.6% | [5] 104% | [6] 93% | [7] 87.5% | [8] 89.6%

Cc1ccc(-n2nc3c(c(C#N)c2=O)CC(c2ccccc2[N+](=O)[O-])C([N+](=O)[O-])=C3O)cc1 (centres undefined)
inactive: [1] 90.2% | [2] 99.8% | [3] 75.2% | [5] 86.2% | [7] 77.7% | [8] 99.8%

COc1cc(NC(=O)CSc2nc3ccc(C)cc3c(=O)n2Cc2ccccc2)cc(OC)c1OC
inactive: [1] 41.3% | [2] 96.3% | [3] 23.9% | [4] 40% | [5] 74.3% | [6] 43.8% | [7] 44.9% | [8] 66.3%

N#CC1=C(N)Oc2c(ccc3ccccc23)C1c1ccccc1Cl (centres undefined)
active: [1] 7.5% | [8] -0.548%
inactive: [9] 30.1% | [2] 38.8% | [3] 42.2% | [4] 59.3% | [5] 24.9% | [7] 16.8%

Cc1c(C(=O)NCCC(=O)NO)sc2ncnc(Nc3ccc(F)c(Cl)c3)c12
inactive: [1] 101% | [2] 108% | [3] 109% | [4] 129% | [5] 106% | [6] 107% | [7] 103% | [8] 101%

COc1cccc2c1c1nc3cc(C)c(C)cc3nc1n2CCN(C)C
inactive: [1] 26.4% | [2] 28.7% | [3] 35% | [4] 39% | [6] 32.6% | [7] 54.4% | [8] 25.1%
active: [5] 5.59%

C#Cc1cccc(NC(=O)c2cccc(NC(=O)CCl)c2)c1
active: [9] -3.03% [8.25 µM] | [1] -28.3% [8.25 µM] | [2] 8.37% [8.25 µM] | [3] -38.1% [8.25 µM] | [5] -53.5% [8.25 µM] | [8] -11.5% [8.25 µM]
inactive: [4] 56.4% [8.25 µM] | [7] 31.8% [8.25 µM]

C[C@@H](Nc1ncnc2ccc(-c3cnc(N)nc3)cc12)c1ccc(F)cc1
inactive: [9] 83.6% | [1] 78.1% | [2] 44.6% | [3] 74.3% | [4] 103% | [6] 69.2% | [7] 69.2% | [8] 86%

CSc1nc2sc3cccc(Cl)c3n2c(=N)c1C#N
inactive: [9] 90.7% | [1] 99.3% | [2] 119% | [5] 93.4% | [6] 110% | [7] 98.2% | [8] 103%

COc1cc(C(=O)Nc2cc3c(cc2Oc2cc(C)cc(C)c2)C(=O)N(C)[C@@H](CC(=O)N(C)O)C(=O)N3)c(Br)c(OC)c1OC
active: [1] 0.573% | [2] -18.6% | [3] -33.3% | [4] -0.559% | [5] -22.5% | [6] -35.5% | [7] -18.1%
inactive: [8] 17.9%

Cc1cccc(C)c1N=c1oc2ccc(Cl)cc2nc1-c1ccccc1O
inactive: [9] 82.9% | [1] 91.4% | [2] 81.3% | [3] 78.4% | [4] 92.8% | [6] 102% | [7] 84.3% | [8] 86.4%

O=C(Nc1ccc(F)cc1)Nc1ccc(NC(=O)c2cc(Cl)nc3ccccc23)cc1
active: [7] 9.05%
inactive: [1] 42.9% | [2] 92.9% | [3] 51.2% | [4] 59.8% | [5] 52.6% | [6] 12.2% | [8] 99.7%
